Laboratory results from PubChem BioAssay.
Where “and” joins values, the source holds several entries; their conditions need not be identical. Identical values can stand only once. Calls of active or inactive are those of the source. Unless noted, no stated cut-off is given here; in the data, active means nuclear beta-catenin stimulation mostly above about 4.2% (no sharp cut-off); inactive means mostly below about 10%.

Tests used:
[1] = stimulators of nuclear beta-catenin in C2C12, primary screen, imaging, WNT3A-conditioned medium, mouse C2C12, NPC library (AID 1117326); details: stronger effect = higher value
[2] = stimulators of insulin release from INS-1E, primary screen, cell-based, 5 mM glucose, NPC library (AID 1117329;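 active means compound raises insulin release from rat beta cells at 5 mM glucose, no numeric limit stated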); details: rat INS-1E insulin secretion, at 10 µM, stronger effect = higher value
[3] = glucagon-like peptide 1 release enhancers, primary assay, NCI-H716 cell line, NPC library (AID 1117341;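 active means compound raises GLP1 secretion from the human gut endocrine cells, with no numeric limit stated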); details: NCI-H716 cells, at 10 µM, stronger effect = higher value
[4] = sensitizers of A549 cells to miR-34 induction, primary screen, imaging, A549 dox-inducible miR-34, nuclei and caspase counts (AID 1347080;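 active means compounds whose cell count with miR-34 switched on is under 0.7 times the count with it off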); details: A549 miR-34 inducible, Hoechst nuclei count, 48 h
[5] = viability rescue of complex I mutant cybrids, primary screen, cell-based, galactose medium, ATP luminescence (AID 1645843;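 active means z-score of at least 1.8 in each of two replicates, scored against plate mean and spread of sample wells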;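 further: positive z means more ATP and so rescue of galactose-driven cybrid death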); details: complex I mutant cybrid cells, 72 h, stronger effect = higher value
[6] = target: NAD(+) hydrolase SARM1 (Homo sapiens) (UniProt Q6SZW1); assay: SARM1 TIR NADase inhibitors, cell lysate, NAD-Glo luminescence (AID 1508614;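 active means compound whose remaining NAD level is above about 45 nM, limit read from the data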); details: SAM-TIR HEK293T lysate NADase, at 1 µM, stronger effect = higher value
[7] = target: Mitogen-activated protein kinase 7 (Homo sapiens) (UniProt Q13164); assay: ERK5 transactivation activators in reporter cells, primary screen, cell-based, HTS (AID 1508626;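 active means luciferase signal above three times the same-plate solvent-only control wells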;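 further: luciferase driven by Gal4-ERK5 fusion binding five Gal4 sites before minimal TATA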); details: HeLa Gal4-ERK5 transactivation, 18 h, at 5 µM, stronger effect = higher value
[8] = survival rescue of mitochondrial mutant cells in low glucose, primary screen, MELAS cybrids, Rieske KO mouse fibroblasts, CellTiter-Glo (AID 1508586;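 active means mean z-score across replicates of 1.96 or higher in either the MELAS or the Rieske mutant cell line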;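 further: z relative to plate mean and SD of compound and empty wells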)
[9] = growth inhibition of GSK3B-pretreated HCT116 cells – cell-based, CellTiter-Glo, 0.2 to 20 µM (AID 1117336;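 active means compounds lowering colon cancer cell viability after pretreatment blocking the GSK3B kinase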); details: HCT116 viability after GSK3B inhibitor, at 20 µM, stronger effect = higher value
[10] = inhibition of endothelial tube formation, primary screen, imaging, VEGF stimulated, CD31 staining, tube area, NPC library (AID 1117340;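 active means compound that reduces growth-factor-driven endothelial tube area in a mixed cell culture, no cutoff stated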); details: VEGF-stimulated ADSC/ECFC co-culture, at 10 µM, stronger effect = higher value
[11] = HCT116 colon cancer cell growth inhibition, primary screen, CellTiter-Glo luminescence, NPC library (AID 1117342;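 active means compounds that lower survival of HCT116 colon cancer cells in the luminescence readout, no numeric limit stated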); details: at 20 µM (top of the series)
[12] = CellTiter-Glo luminescent readout of SW480 viability loss, NPC library primary (AID 1117343;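 active means compounds that lower viability of the colon cancer cells in the luminescence readout, with no numeric limit stated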); details: CellTiter-Glo luminescence; at 20 µM (top of the series) unless noted
[13] = decreased DLD-1 cellular survival, CellTiter-Glo luminescent readout, NPC compound collection, primary HTS (AID 1117346;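 active means compounds that lower survival of DLD-1 colon cancer cells in the luminescence readout, no cutoff given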); details: DLD-1 viability, CellTiter-Glo luminescence; at 20 µM (top of the series)
[14] = stronger effect = lower value, cell number ratio, induced over uninduced
[15] = measured here: relative caspase fold change +Dox/-Dox
[16] = measured here: total cells with miR-34 induction, stronger effect = lower value
[17] = measured here: total cells without miR-34 induction

Sequence of NAD(+) hydrolase SARM1 (Homo sapiens) (Q6SZW1 whole entry, looked up, the tested form may be a part): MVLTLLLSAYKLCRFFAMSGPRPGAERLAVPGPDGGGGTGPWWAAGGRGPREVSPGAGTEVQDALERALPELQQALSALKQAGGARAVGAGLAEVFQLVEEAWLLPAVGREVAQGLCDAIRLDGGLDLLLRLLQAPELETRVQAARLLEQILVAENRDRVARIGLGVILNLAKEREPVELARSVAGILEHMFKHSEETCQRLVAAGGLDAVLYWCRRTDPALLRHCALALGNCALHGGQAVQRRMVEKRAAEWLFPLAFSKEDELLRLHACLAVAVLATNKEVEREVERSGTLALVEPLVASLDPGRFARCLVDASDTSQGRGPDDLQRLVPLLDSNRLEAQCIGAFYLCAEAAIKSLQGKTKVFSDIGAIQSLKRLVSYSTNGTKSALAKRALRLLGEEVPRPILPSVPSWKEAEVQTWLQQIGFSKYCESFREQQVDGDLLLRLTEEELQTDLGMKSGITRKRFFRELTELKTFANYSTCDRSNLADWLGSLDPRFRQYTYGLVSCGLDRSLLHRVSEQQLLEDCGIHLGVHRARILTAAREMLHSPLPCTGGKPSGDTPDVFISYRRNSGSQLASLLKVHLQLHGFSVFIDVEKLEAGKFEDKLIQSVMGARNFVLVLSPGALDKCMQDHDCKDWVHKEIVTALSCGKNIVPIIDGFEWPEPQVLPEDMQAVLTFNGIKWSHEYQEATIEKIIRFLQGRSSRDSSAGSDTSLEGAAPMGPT
Sequence of Mitogen-activated protein kinase 7 (Homo sapiens) (Q13164 whole entry, looked up, the tested form may be a part): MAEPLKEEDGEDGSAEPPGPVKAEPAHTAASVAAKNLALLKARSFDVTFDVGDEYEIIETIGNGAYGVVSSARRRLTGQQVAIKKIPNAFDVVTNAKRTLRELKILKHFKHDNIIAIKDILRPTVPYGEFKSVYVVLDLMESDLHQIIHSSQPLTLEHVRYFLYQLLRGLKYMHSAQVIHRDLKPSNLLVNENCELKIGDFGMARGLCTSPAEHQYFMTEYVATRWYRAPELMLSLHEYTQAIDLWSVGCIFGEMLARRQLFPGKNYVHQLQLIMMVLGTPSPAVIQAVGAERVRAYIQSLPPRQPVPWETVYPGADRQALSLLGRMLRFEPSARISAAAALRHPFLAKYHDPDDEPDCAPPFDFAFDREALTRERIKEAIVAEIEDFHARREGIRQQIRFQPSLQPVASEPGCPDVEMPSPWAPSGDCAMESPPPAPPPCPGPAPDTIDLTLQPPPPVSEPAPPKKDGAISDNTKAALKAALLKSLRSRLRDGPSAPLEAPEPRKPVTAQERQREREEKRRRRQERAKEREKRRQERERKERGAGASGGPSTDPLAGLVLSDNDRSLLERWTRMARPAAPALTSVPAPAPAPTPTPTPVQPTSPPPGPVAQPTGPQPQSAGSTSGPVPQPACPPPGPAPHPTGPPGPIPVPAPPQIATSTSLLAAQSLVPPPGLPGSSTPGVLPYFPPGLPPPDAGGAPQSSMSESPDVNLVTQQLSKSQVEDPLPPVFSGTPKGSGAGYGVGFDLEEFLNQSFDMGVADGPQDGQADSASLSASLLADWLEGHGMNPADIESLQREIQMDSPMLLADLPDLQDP

CN1CCN(C2Cc3ccccc3Sc3ccc(Cl)cc32)CC1 (configuration not stated)
nuclear beta-catenin stimulation ([1]; at 10 µM): 5.2% (inactive) | nuclear beta-catenin stimulation ([1]; stimulation, at 2 µM): -1.6% | insulin secretion stimulation [2]: 6.6% (inactive) | GLP1 secretion stimulation [3]: 13.2% (inactive) | fold change [4, 14]: 1.08 (inactive) | fold change [4, 15]: 0.783 | cell count [4, 16]: 5640 | cell count [4, 17]: 5230 | z-score [5]: -1.27 (inactive)

O=C(O)CCC(=O)OC[C@@H](NC(=O)C(Cl)Cl)[C@H](O)c1ccc([N+](=O)[O-])cc1
nuclear beta-catenin stimulation ([1]; at 10 µM): 2.4% (inactive) | nuclear beta-catenin stimulation ([1]; stimulation, at 2 µM): 0.4% | insulin secretion stimulation [2]: 0% (inactive) | GLP1 secretion stimulation [3]: 4.4% (inactive) | fold change [4, 14]: 0.886 (inactive) | fold change [4, 15]: 1.1 | cell count [4, 16]: 11000 | cell count [4, 17]: 12500 | remaining NAD [6]: 10 nM (inactive) | luciferase signal [7]: 44 AU (inactive)

NC1=NCC2c3ccccc3Cc3ccccc3N12 (configuration not stated)
nuclear beta-catenin stimulation ([1]; at 10 µM): -0.3% (inactive) | nuclear beta-catenin stimulation ([1]; stimulation, at 2 µM): -1% | insulin secretion stimulation [2]: 12.5% (inactive) | GLP1 secretion stimulation [3]: 4.4% (inactive) | fold change [4, 14]: 0.943 (inactive) and 0.763 (inactive) | fold change [4, 15]: 0.904 and 1 | cell count [4, 16]: 9270 and 7910 | cell count [4, 17]: 9840 and 10400 | z-score ([8]; MELAS cybrid survival, CellTiter-Glo 48 h, stronger effect = higher value): -0.3 (inactive) | z-score ([8]; Rieske KO mouse fibroblast survival, CellTiter-Glo 72 h): -0.211 | z-score [5]: -0.265 (inactive)

CCCCCCOC(=O)c1cccnc1
nuclear beta-catenin stimulation ([1]; at 10 µM): 5.7% (inactive) | nuclear beta-catenin stimulation ([1]; stimulation, at 2 µM): 1.5% | insulin secretion stimulation [2]: -1.25% (inactive) | GLP1 secretion stimulation [3]: -0.9% (inactive)

CCOC(=O)[C@H](CCc1ccccc1)N[C@@H](C)C(=O)N1C(=O)N(C)C[C@H]1C(=O)O
nuclear beta-catenin stimulation ([1]; at 10 µM): 0% (inactive) | nuclear beta-catenin stimulation ([1]; stimulation, at 2 µM): -1.6% | insulin secretion stimulation [2]: 0% (inactive) | GLP1 secretion stimulation [3]: 2% (inactive)

CC(CC=O)CCCC(C)(C)O (configuration not stated)
nuclear beta-catenin stimulation ([1]; at 10 µM): 0.5% (inactive) | nuclear beta-catenin stimulation ([1]; stimulation, at 2 µM): -1.3% | insulin secretion stimulation [2]: 0.85% (inactive) | GLP1 secretion stimulation [3]: 3.1% (inactive)

CC1CCC(C(C)C)C(OC(=O)c2ccccc2O)C1 (configuration not stated)
nuclear beta-catenin stimulation ([1]; at 10 µM): -1.1% (inactive) | nuclear beta-catenin stimulation ([1]; stimulation, at 2 µM): -2.6% | insulin secretion stimulation [2]: -1% (inactive) | GLP1 secretion stimulation [3]: -8.7% (inactive)

Cn1cc(S(C)=O)c(=O)c2ccc(F)cc21 (configuration not stated)
nuclear beta-catenin stimulation ([1]; at 10 µM): 0.3% (inactive) | nuclear beta-catenin stimulation ([1]; stimulation, at 2 µM): 10.4% | viability decrease [9]: -6.9% (inactive) | tube area decrease [10]: 1.1% (inactive) | inhibition of viability [11]: 4.2% (inactive) | viability decrease (inhibition) [12]: -1.3% (inactive) | viability decrease (inhibition) [13]: -1.8% (inactive)

CC(=O)NC(=O)c1ccccc1O
nuclear beta-catenin stimulation ([1]; at 10 µM): 4.6% (inactive) | nuclear beta-catenin stimulation ([1]; stimulation, at 2 µM): 0.9% | insulin secretion stimulation [2]: -0.5% (inactive) | GLP1 secretion stimulation [3]: -0.9% (inactive)

COC(=O)CCCCC(CCSS/C(CCO)=C(\C)N(C=O)Cc1cnc(C)nc1N)SC(C)=O (configuration not stated)
nuclear beta-catenin stimulation ([1]; at 10 µM): 1% (inactive) | nuclear beta-catenin stimulation ([1]; stimulation, at 2 µM): -1% | insulin secretion stimulation [2]: 0.75% (inactive) | GLP1 secretion stimulation [3]: 0.4% (inactive)

CC(C)(CO)[C@@H](O)C(=O)NCCC(=O)NCCSSCCNC(=O)CCNC(=O)[C@H](O)C(C)(C)CO
nuclear beta-catenin stimulation ([1]; at 10 µM): 0% (inactive) | nuclear beta-catenin stimulation ([1]; stimulation, at 2 µM): -1.3% | insulin secretion stimulation [2]: 0.15% (inactive) | GLP1 secretion stimulation [3]: 2% (inactive) | remaining NAD [6]: 10 nM (inactive) | luciferase signal [7]: 160 AU (active)
